# Data published in PubChem BioAssay (NCATS).
# Values joined by “and” are separate entries in the source; they are usually repeats but may differ in a detail not shown here. Equal entries are not always repeated. Inconclusive results are not listed. A call without a number means that no potency is given here. Unmarked numbers belong to inactive results. Active and inactive are the calls of the source. Unless noted, calls come from the whole dose curve; as a rule, active = well fitted curve in the direction sought with a large enough effect; inconclusive = small, poorly fitted or top-dose-only effect, or another doubt; inactive = no such curve, though single readings can be large; an effect the other way counts as inactive or inconclusive.
# Assays:
# [1] = biological target: Cellular tumor antigen p53 (Homo sapiens) (UniProt P04637); test: Primary qHTS for small molecule compounds that upregulate eGFP-tagged delta133p53alpha (in N-terminal) cells. (AID 2060322); conditions: NCI-H358 eGFP-delta133p53alpha fluorescence, 24 h; activation: stronger effect = higher value; note: nearly all actives have a fitted effect of over 75% in size; note: potency is the fitted concentration of half-maximal effect; for activation: series mostly up to about 56 µM
# Sequence of Cellular tumor antigen p53 (Homo sapiens) (P04637 whole entry, looked up): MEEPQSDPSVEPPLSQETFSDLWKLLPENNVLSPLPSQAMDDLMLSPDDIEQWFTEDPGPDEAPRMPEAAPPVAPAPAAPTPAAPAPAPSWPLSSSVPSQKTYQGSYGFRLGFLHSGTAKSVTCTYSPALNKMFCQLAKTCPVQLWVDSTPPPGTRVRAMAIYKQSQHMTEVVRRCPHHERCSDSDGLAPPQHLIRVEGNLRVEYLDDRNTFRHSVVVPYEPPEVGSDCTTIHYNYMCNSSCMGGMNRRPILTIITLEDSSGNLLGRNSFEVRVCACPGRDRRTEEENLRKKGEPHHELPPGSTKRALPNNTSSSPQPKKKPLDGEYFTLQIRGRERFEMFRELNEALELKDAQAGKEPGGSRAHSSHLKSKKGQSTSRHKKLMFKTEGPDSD
# How it was run: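 NCI-H358 cells pre-induced 24 h with 10 ng/ml doxycycline to express N-terminal eGFP-delta133p53alpha, then dosed 24 h at 37C without doxycycline; fixed, Hoechst-stained, GFP intensity by laser scanning cytometry, normalized to DMSO (0%) and 57.5 uM 5-azacytidine (100%).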
# [2] = biological target: Cellular tumor antigen p53 (Homo sapiens) (UniProt P04637); test: Primary qHTS for small molecule compounds that upregulate eGFP-tagged delta133p53alpha (in C-terminal) cells. (AID 2060324); note: potency is the fitted concentration of half-maximal effect
# How it was run: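 C-terminal eGFP-tagged delta133p53alpha NCI-H358 line; dox-induced (100 ng/ml, 24 h) then plated without dox; compounds pinned in titration, 24 h 37 °C/5% CO2; PFA fix, Hoechst nuclei; GFP by LSC.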
# [3] = biological target: Aldehyde dehydrogenase, mitochondrial (Homo sapiens) (UniProt P05091); test: qHTS for Inhibitors of the Aldehyde Dehydrogenase Family (ALDH2) Validation screens (AID 2061302; active = well fitted inhibition curve with a large enough effect; title and protocol of this record describe different tests)
# [4] = biological target: Retinal dehydrogenase 2 (Homo sapiens) (UniProt O94788); test: qHTS for Inhibitors of the Aldehyde Dehydrogenase Family (ALDH1A2) Confirmation screens (AID 2061314); note: nearly all actives have a fitted effect of over 65% in size
# [5] = biological target: Aldehyde dehydrogenase 1A1 (Homo sapiens) (UniProt P00352); test: qHTS for Inhibitors of the Aldehyde Dehydrogenase Family (ALDH1A1) Confirmatory screens (AID 2061316); note: potency is the fitted concentration of half-maximal effect; nearly all actives have a fitted effect of over 65% in size
# [6] = biological target: Retinaldehyde dehydrogenase 3 (Homo sapiens) (UniProt P47895); test: qHTS for Inhibitors of the Aldehyde Dehydrogenase Family (ALDH1A3) Validation screen (AID 2061312); note: nearly all actives have a fitted effect of over 45% in size
# [7] = BET inhibitor-based combinations targeting novel dependencies in MECOM-rearranged (r) AML: MV-4-11 cell line (AID 2202233); note: nearly all actives have a fitted effect of over 45% in size; note: potency is the fitted concentration of half-maximal effect
# How it was run: (§1)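 Cells were plated at 500 per well and exposed to each drug across an 11-point dose range for 48 hr at standard incubator conditions. Viability was read by CellTiter-Glo luminescence, and activity was expressed as AUC and per-cell-line Z-transformed AUC.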
# [8] = BET inhibitor-based combinations targeting novel dependencies in MECOM-rearranged (r) AML: HNT-34 cell line (AID 2202234); note: nearly all actives have a fitted effect of over 35% in size; note: potency is the fitted concentration of half-maximal effect
# How it was run: as §1
# [9] = BET inhibitor-based combinations targeting novel dependencies in MECOM-rearranged (r) AML: UCSD-AML1 cell line (AID 2202235); note: series mostly up to about 46 µM; nearly all actives have a fitted effect of over 40% in size
# How it was run: as §1
# [10] = BET inhibitor-based combinations targeting novel dependencies in MECOM-rearranged (r) AML: AML-191 cell line (AID 2202236; note: nearly all actives have a fitted effect of over 35% in size; note: potency is the fitted concentration of half-maximal effect)
# How it was run: (§2)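 500 cells/well; 11-pt dose curve; 48 h, standard incubator; CellTiter-Glo luminescence after 15 min RT; DMSO/empty-well normalization; AUC plus Z-AUC (mean-centered within each line).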
# [11] = BET inhibitor-based combinations targeting novel dependencies in MECOM-rearranged (r) AML: AML-194 cell line (AID 2202237; note: nearly all actives have a fitted effect of over 40% in size; note: potency is the fitted concentration of half-maximal effect)
# How it was run: as §2
# [12] = BET inhibitor-based combinations targeting novel dependencies in MECOM-rearranged (r) AML: OCI-AML3 cell line (AID 2202232); conditions: Potency: OCI-AML3 viability; note: nearly all actives have a fitted effect of over 35% in size; note: potency is the fitted concentration of half-maximal effect
# How it was run: as §2
# [13] = BET inhibitor-based combinations targeting novel dependencies in MECOM-rearranged (r) AML: SET-2 cell line (AID 2202231); conditions: SET-2 AML cells viability, CellTiter-Glo luminescence, 48 h; viability: stronger effect = lower value, concentration not given here; note: nearly all actives have a fitted effect of over 35% in size; note: potency is the fitted concentration of half-maximal effect
# How it was run: as §2
smiles,measurement,setting,value
Oc1ccccc1O,activation,[1],-3.18%
same,Potency,[2],inactive
same,Potency,[3],inactive
same,Potency,[4],inactive
same,Potency,[5],11.3 µM (active)
CC(=O)Oc1ccccc1C(=O)O,activation,[1],23.2% and 81.8% and -5.87%
same,Potency,[2],inactive
same,Potency,[3],inactive
same,Potency,[6],inactive
same,Potency,[7],inactive
same,Potency,[8],inactive
same,Potency,[9],inactive
same,Potency,[10],inactive
same,Potency,[11],inactive
CN(C)CCC=C1c2ccccc2C=Cc2ccccc21,activation,[1],5.02% and 17.3%
same,Potency,[2],inactive
same,Potency,[3],inactive
same,Potency,[6],inactive
same,Potency,[12],16.6 µM (active)
same,Potency,[7],20.9 µM (active)
same,Potency,[9],inactive
O=C(c1ccccc1)c1ccc2n1CCC2C(=O)O (configuration not stated),activation,[1],-6.21% and -3.1%
same,Potency,[2],inactive
same,Potency,[3],inactive
same,viability,[13],104%
same,Potency,[12],inactive
same,Potency,[7],inactive
same,Potency,[9],inactive
same,Potency,[11],inactive
Nc1nc(OCc2ccccc2)c2[nH]cnc2n1,activation,[1],4.06%
same,Potency,[2],inactive
same,Potency,[3],inactive
same,Potency,[6],inactive
same,Potency,[11],inactive
Oc1ccc(/C=C/c2cc(O)cc(O)c2)cc1,activation,[1],1.67% and -36.3%
same,Potency,[2],inactive
same,Potency,[3],inactive
same,Potency,[6],inactive
same,Potency,[7],16.6 µM (active)
C[C@@H](N)C1CCC(C(=O)Nc2ccncc2)CC1 (some centres not stated),activation,[1],-43.5% and -9.78%
same,Potency,[2],inactive
same,Potency,[3],inactive
same,viability,[13],110%
same,Potency,[12],inactive
same,Potency,[9],inactive
same,Potency,[11],inactive
O=C1Nc2ccc(I)cc2/C1=C/c1cc(Br)c(O)c(Br)c1,activation,[1],-56.5%
same,Potency,[2],19 µM (active)
same,Potency,[3],inactive
same,viability,[13],96.6%
same,Potency,[12],inactive
same,Potency,[7],inactive
same,Potency,[9],inactive
same,Potency,[10],18.6 µM (active)
same,Potency,[11],inactive
CC(=O)N1CCN(c2ccc(OC[C@H]3CO[C@](Cn4ccnc4)(c4ccc(Cl)cc4Cl)O3)cc2)CC1,activation,[1],-11.5% and -0.0769%
same,Potency,[2],inactive
same,Potency,[3],inactive
same,Potency,[6],inactive
same,Potency,[12],inactive
same,Potency,[7],inactive
same,Potency,[8],inactive
same,Potency,[9],inactive
same,Potency,[10],inactive
Cc1cccc(-c2[nH]c(C(C)(C)C)nc2-c2ccc3nccnc3c2)n1,activation,[1],-6.37% and 25.5%
same,Potency,[2],inactive
same,Potency,[3],inactive
same,Potency,[6],inactive
same,Potency,[9],inactive
Cc1ccc2c(c1)C(N1CCN(C)CC1)=Nc1cccnc1N2,activation,[1],13.7%
same,Potency,[2],inactive
same,Potency,[3],inactive
same,Potency,[5],12.7 µM (active)
CC(C)(C)C(=O)Oc1ccc(S(=O)(=O)Nc2ccccc2C(=O)NCC(=O)O)cc1,activation,[1],-5.86% and -2.63% and -11.2%
same,Potency,[2],inactive
same,Potency,[3],inactive
same,viability,[13],111%
same,Potency,[12],inactive
same,Potency,[7],inactive
same,Potency,[8],inactive
same,Potency,[9],inactive
same,Potency,[10],inactive
same,Potency,[11],inactive
COc1ccc2[nH]cc(CCNC(C)=O)c2c1,activation,[1],4.42% and -13.4% and -16.3%
same,Potency,[2],inactive
same,Potency,[3],inactive
same,Potency,[6],inactive
same,Potency,[12],inactive
same,Potency,[7],inactive
same,Potency,[8],inactive
same,Potency,[9],inactive
same,Potency,[10],inactive
same,Potency,[11],inactive
CC[C@H](C)C(=O)O[C@H]1CCC=C2C=C[C@H](C)[C@H](CC[C@@H]3C[C@@H](O)CC(=O)O3)[C@H]21,activation,[1],-12.3%
same,Potency,[2],inactive
same,Potency,[3],inactive
same,Potency,[6],inactive
same,Potency,[12],11.8 µM (active)
CN1CCC(=C2c3ccccc3C=Cc3ccccc32)CC1,activation,[1],-15.3% and 19.5% and -34.1%
same,Potency,[2],inactive
same,Potency,[3],inactive
same,Potency,[6],inactive
same,Potency,[9],inactive
Cc1cc(C(C)(C)C)cc(C)c1CC1=NCCN1,activation,[1],4.18% and 6.06% and -36%
same,Potency,[2],inactive
same,Potency,[3],inactive
same,Potency,[6],inactive
same,Potency,[7],18.6 µM (active)
same,Potency,[11],inactive
NS(=O)(=O)c1cc2c(cc1Cl)NCNS2(=O)=O,activation,[1],-8.47% and 26.3% and -35.3%
same,Potency,[2],inactive
same,Potency,[3],inactive
same,Potency,[6],inactive
same,Potency,[12],inactive
same,Potency,[7],inactive
same,Potency,[8],inactive
same,Potency,[9],inactive
same,Potency,[10],inactive
same,Potency,[11],inactive
Cc1ccc(S(=O)(=O)N[C@@H](Cc2ccccc2)C(=O)CCl)cc1,Potency,[1],24.3 µM (active)
same,Potency,[2],26.9 µM (active)
same,Potency,[3],inactive
same,Potency,[5],0.565 µM (active)
same,Potency,[13],18.6 µM (active)
same,Potency,[7],13.2 µM (active)
same,Potency,[8],13.2 µM (active)
same,Potency,[10],20.9 µM (active)
same,Potency,[11],23.5 µM (active)
Oc1ccc(C2CNCCc3c2cc(O)c(O)c3Cl)cc1 (configuration not stated),activation,[1],-18.2% and -20.9% and -11.7%
same,Potency,[2],inactive
same,Potency,[3],inactive
same,viability,[13],108%
same,Potency,[12],inactive
same,Potency,[7],inactive
same,Potency,[8],inactive
same,Potency,[9],inactive
same,Potency,[11],inactive
